The values below come from PubChem BioAssay (NCATS).

The nature of this experiment: qHTS drug screen for cell cycle checkpoint inhibitors in PARPi-resistant BRCA-mutant ovarian cancer cell lines. (AID 1963452). Particulars: PEO1/OlaR viability, CellTiter-Glo luminescence, 96 h; for Z-AUC: stronger effect = lower value. Put shortly:
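PEO1, PEO4 and PEO1/OlaR ovarian cancer cells, 600 per well, exposed 96 h at 37C to a dilution series. Viability read by CellTiter-Glo luminescence, normalized to DMSO and empty wells; activity summarized as Z-AUC.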
For orientation: Quantitative high-throughput screening tests each substance at several concentrations.

[1] abbreviates: measured here: PEO1 parental Z-AUC.

Active and inactive are the calls of the source. Calls follow the shape of the full dose curve.
Potency is read from the fitted curve at half-maximal effect.

Consider `Cn1c(=O)c(F)c(Nc2ccc(I)cc2F)c2c(=O)n(C[C@@H](O)CO)cnc21`, for which the Potency is 123 nM (active). Besides, under setting [1], the Z-AUC was -1.86. In addition, for the setting “measured here: PEO4 Z-AUC”, the Z-AUC is -2.03.

`Cn1cc(-c2ccc3nnc(C(F)(F)c4ccc5ncccc5c4)n3n2)cn1`: the Z-AUC is -0.354 (inactive). Further, the Z-AUC under setting [1] stood at 0.00451. Moreover, the Z-AUC (measured here: PEO4 Z-AUC) came out at 0.204.

On to `O=C(Nc1ccc(F)c(C(F)(F)F)c1)Nc1nnc(-c2ccncc2)s1`, for which the Z-AUC was -0.226 (inactive). Besides, under setting [1], the Z-AUC was -0.821. For the setting “measured here: PEO4 Z-AUC”, the Z-AUC was -0.018.

On to `COc1cc2c(cc1OC)CN(CCc1ccc(NC(=O)c3cccc4c(=O)c5cccc(OC)c5[nH]c34)cc1)CC2`, for which the Z-AUC was 1.13 (inactive). The Z-AUC under setting [1] is 0.952. Also, for the setting “measured here: PEO4 Z-AUC”, the Z-AUC was 0.963.

As to `NC(=O)c1ccc(-c2nc(-c3ccc4c(c3)OCCO4)c(-c3ccccn3)[nH]2)cc1`, the Z-AUC is 0.559 (inactive). Further, the Z-AUC under setting [1] worked out at 0.194. Further, the Z-AUC (measured here: PEO4 Z-AUC) amounted to 0.167.

With `Cc1csc(NC(=O)c2sc3nc4c(c(C(F)(F)F)c3c2N)CCC4)n1`, the Z-AUC is 0.359 (inactive). Besides, the Z-AUC under setting [1] came to 0.125. In addition, under “measured here: PEO4 Z-AUC”, the Z-AUC turned out to be 0.375.

As to `CN[C@@H](C)C(=O)N[C@H]1CCCC[C@H]2CC[C@@H](C(=O)N[C@@H](c3ccccc3)c3cn(CCCCc4ccc(CCCCn5cc([C@@H](NC(=O)[C@@H]6CC[C@@H]7CCCC[C@H](NC(=O)[C@H](C)NC)C(=O)N76)c6ccccc6)nn5)cc4)nn3)N2C1=O`, the Z-AUC was 1.6 (inactive). In addition, under setting [1], the Z-AUC was 0.404. Further, the Z-AUC (measured here: PEO4 Z-AUC) turned out to be 0.201.

On to `CCOc1cc(C(=O)Nc2ccc(Cl)c(-c3nc4ccccc4[nH]3)c2)cc(OCC)c1OCC`, for which the Z-AUC was -0.941 (inactive). For the same compound, the Z-AUC under setting [1] is 0.578. Further, for the setting “measured here: PEO4 Z-AUC”, the Z-AUC is -0.467.

Regarding `CN([C@@H](Cc1ccc(OS(=O)(=O)c2cccc3cnccc23)cc1)C(=O)N1CCN(c2ccccc2)CC1)S(=O)(=O)c1cccc2cnccc12`, the Z-AUC is 1.57 (inactive). Besides, under setting [1], the Z-AUC amounted to 1.54. In addition, where the note is “measured here: PEO4 Z-AUC”, the Z-AUC is 1.7.

For the compound `CNC(=O)c1ccc(N2C(=S)N(c3ccc(C#N)c(C(F)(F)F)c3)C(=O)C2(C)C)cc1F`, the Z-AUC was 0.0364 (inactive). In addition, under setting [1], the Z-AUC came to 0.676. For the same compound, the Z-AUC (measured here: PEO4 Z-AUC) is 0.909.

Turning to `COc1ccc(-c2ccc3c(N4CCOCC4)nc(N4C[C@@H](C)O[C@@H](C)C4)nc3n2)cc1CO`, the Z-AUC is 1.56 (inactive). Also, the Z-AUC under setting [1] is 1.12. The Z-AUC (measured here: PEO4 Z-AUC) worked out at 1.19.

On to `CCN(c1ccccc1)c1cc(NC)[n+](C)c(C)n1`, for which the Z-AUC is 1.35 (inactive). For the same compound, the Z-AUC under setting [1] turned out to be 1.27. Moreover, where the note is “measured here: PEO4 Z-AUC”, the Z-AUC was 1.04.

Regarding `CCCS(=O)(=O)Nc1ccc(F)c(C(=O)c2c[nH]c3ncc(Cl)cc23)c1F`, the Z-AUC is -0.11 (inactive). The Z-AUC under setting [1] is 0.791. For the same compound, the Z-AUC (measured here: PEO4 Z-AUC) came out at 0.927.

As to `COc1ccc(C2=N[C@H](c3ccc(Cl)cc3)[C@H](c3ccc(Cl)cc3)N2C(=O)N2CCNC(=O)C2)c(OC(C)C)c1`, the Z-AUC is 0.858 (inactive). In addition, the Z-AUC under setting [1] turned out to be 0.454. Also, the Z-AUC (measured here: PEO4 Z-AUC) is 1.13.

With `COc1ccc(COc2cc3oc(=O)c4cc(C(C)O)ccc4c3cc2OC)cc1` (stereo not given), the Z-AUC was 1.06 (inactive). Besides, under setting [1], the Z-AUC stood at 0.636. Moreover, the Z-AUC (measured here: PEO4 Z-AUC) is 1.09.

Turning to `CN(C(=O)c1ccc(F)cc1C(F)(F)F)C1CCN(c2nnc(-c3ccnn3C)c3ccccc23)CC1`, the Z-AUC is -0.541 (inactive). The Z-AUC under setting [1] was -0.599. In addition, the Z-AUC (measured here: PEO4 Z-AUC) is -0.538.

As to `Cc1cccc(-c2nn(C(=S)Nc3ccccc3)cc2-c2ccnc3ccccc23)n1`, the Z-AUC was 0.884 (inactive). For the same compound, the Z-AUC under setting [1] amounted to 0.402. In addition, under “measured here: PEO4 Z-AUC”, the Z-AUC amounted to 0.406.

On to `COc1ccccc1[C@H](c1cccc2ccccc12)[C@@](C)(C#N)C(=O)N1CCC(c2cccc(C(F)(F)F)c2)CC1`, for which the Z-AUC was 1.34 (inactive). In addition, the Z-AUC under setting [1] is 1.15. The Z-AUC (measured here: PEO4 Z-AUC) was 1.29.

With `Cc1cccc(-c2[nH]c(C(C)(C)C)nc2-c2ccc3nccnc3c2)n1`, the Z-AUC was 0.914 (inactive). For the same compound, the Z-AUC under setting [1] worked out at 0.697. Moreover, the Z-AUC (measured here: PEO4 Z-AUC) is 0.424.

Consider `COc1cccc2cc(-c3nc(C4CCC(C(=O)O)CC4)n4ncnc(N)c34)[nH]c12` (stereo not given), for which the Z-AUC was -0.482 (inactive). For the same compound, the Z-AUC under setting [1] is -0.688. Further, the Z-AUC (measured here: PEO4 Z-AUC) is -0.315.
